hgDAF-12 ag – agonists of H. glycines DAF-12 nuclear receptor; AID 687014; actives 1.8% (n = 370,000); HEK293 GAL4-hgDAF12 UAS-luciferase reporter, agonist luminescence; normalized to butyrate control; activation, % at 6.8 µM;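 active = activation above a cutoff set at the mean of all screened compounds plus 3 SD, cut at about 10% in these data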;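 also: 0% = DMSO wells and 100% = sodium butyrate wells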
DAX1 inh-1 – inhibits human nuclear receptor DAX1; P51843; HEK293 Gal4-DAX1 luciferase reporter, luminescence; inhibition, % at 6.75 µM; actives 0.99% (n = 340,000); AID 504766;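 active = inhibition above the mean over all tested compounds plus 3 SD, cut at about 4.2% in these data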;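 also: 0% = DAX1-transfected cells with DMSO and 100% = empty-vector control cells with DMSO; inhibition shows as a rise in luminescence from relieved DAX1 repression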
Target sequence (P51843 207-470 limits assumed): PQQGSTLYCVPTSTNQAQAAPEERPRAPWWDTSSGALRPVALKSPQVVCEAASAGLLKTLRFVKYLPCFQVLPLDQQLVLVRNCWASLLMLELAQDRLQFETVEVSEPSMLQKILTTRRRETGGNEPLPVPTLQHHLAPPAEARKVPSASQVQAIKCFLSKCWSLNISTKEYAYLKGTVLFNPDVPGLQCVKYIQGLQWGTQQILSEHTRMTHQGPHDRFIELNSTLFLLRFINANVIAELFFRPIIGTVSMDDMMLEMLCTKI
hcDAF12 agonist – H. contortus DAF-12 activation, primary screen. HEK293 hcDAF-12 lit1-tk-luc reporter, luminescence; 0% DMSO, 100% Δ7-dafachronic acid. actives 1.4% (n = 370,000). activation, % at 6.8 µM;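 active = activation above the mean of all tested compounds plus 3 SD, cut at about 5.5% in these data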;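 also: 100% = response to 3 µM Δ7-dafachronic acid high control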
FXN GAA850 act – activators of GAA850 frataxin (FXN) promoter. HEK293 lucGAA850 FXN promoter luciferase reporter, 24 h; percent of 10 µM SAHA response. activation, % at 6 µM. actives 0.56% (n = 360,000). AID 540364;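 active = activation above the average of all compounds screened plus 3 SD, cutoff fixed separately per campaign, cut at about 7.5% in these data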;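 also: 0% = DMSO wells and 100% = 10 µM SAHA wells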
ssDAF12 agonist – activators of S. stercoralis DAF-12 nuclear receptor. actives 1% (n = 370,000). HEK293 ssDAF-12/GRIP1 lit1-tk-luc reporter, luminescence; % of 3 µM dafachronic acid response. activation, % at 6.8 µM;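 active = activation above the mean over all tested compounds plus 3 SD, cut at about 0.9% in these data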;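 also: 0% = DMSO-only wells and 100% = 3 µM delta7-dafachronic acid wells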
DAX1 inh-2 – DAX1 (NR0B1) inhibition, primary screen. HEK293T StAR-luciferase reporter, SF-1/DAX-1 repression relief. inhibition, % at 6.8 µM. actives 1.1% (n = 370,000);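 active = inhibition above the mean over all tested compounds plus 3 SD, cut at about 3.6% in these data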;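 also: 0% = DAX-1 cells with DMSO and 100% = cells lacking DAX-1 with DMSO; higher inhibition means more luminescence from relief of DAX-1 repression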
hgDAF12 ag – hgDAF-12 agonism, confirmation assay; shares compounds with hgDAF-12 ag; HEK293 GAL4-hgDAF12 luciferase reporter, agonist mode; percent of butyrate response; activation, % at 6.8 µM; actives 80% (n = 3,300);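 active = mean activation over triplicate wells above the hit cutoff derived from the earlier primary screen, cut at about 11% in these data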;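 also: 0% = DMSO low control and 100% = 2 mM sodium butyrate high control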
LXRb DAF12 ctr – counter-screen for DAF-12 agonists: agonists of human LXR-beta; AID 743051; 3,300 tested, under 10 active; HEK293 Gal4-LXR luciferase reporter, 24 h; activation, % at 6.8 µM; shares compounds with hgDAF-12 ag;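 active = mean activation of the triplicate above a set limit carried over from the primary screen, none filed active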
Target sequence (P55055 whole entry, looked up, the tested form may be a part): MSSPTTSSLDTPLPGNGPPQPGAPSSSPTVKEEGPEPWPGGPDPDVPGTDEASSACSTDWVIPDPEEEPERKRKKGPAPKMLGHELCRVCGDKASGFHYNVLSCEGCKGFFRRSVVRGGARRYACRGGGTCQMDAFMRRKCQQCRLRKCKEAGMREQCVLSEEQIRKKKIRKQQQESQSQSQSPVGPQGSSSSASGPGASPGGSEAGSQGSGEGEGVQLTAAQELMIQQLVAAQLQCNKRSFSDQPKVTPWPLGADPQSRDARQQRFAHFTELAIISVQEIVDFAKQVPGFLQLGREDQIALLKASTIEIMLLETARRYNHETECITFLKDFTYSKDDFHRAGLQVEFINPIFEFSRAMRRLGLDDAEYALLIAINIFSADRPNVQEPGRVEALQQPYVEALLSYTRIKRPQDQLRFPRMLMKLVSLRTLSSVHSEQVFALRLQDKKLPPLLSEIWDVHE
Numbers without * were called inactive; . = no result shown. This is a sample that favours compounds with a hit; in the whole collection about 4.5% have one here.

SMILES	hgDAF-12 ag	DAX1 inh-1	hcDAF12 agonist	FXN GAA850 act	ssDAF12 agonist	DAX1 inh-2	hgDAF12 ag	LXRb DAF12 ctr
Cc1ccc(-c2nc3ccc(Cl)cc3n2OC(C)C(=O)O)cc1 (stereo not given)	22.9*	2.0	4.1	6.7	-0.2	3.4	12.9*	0.6
CN(C)CCOC1c2ccccc2CCc2ccc3ccccc3c21 (stereo not given)	-0.5	2.4	-0.4	-1.3	-0.3	-0.1	.	.
COc1ccc(NC(=O)c2cccc(OS(=O)(=O)N(C)C)c2)cc1	16.8*	-0.2	2.3	4.4	-1.2	1.7	11.6*	0.5
CC(C)CC1Nc2ncnc(N3CCN(c4ccccn4)CC3)c2N(Cc2ccccc2)C1=O (stereo not given)	-0.2	0.8	-1.9	-1.2	-1.4	0.1	.	.
CCNC(=O)NC(=O)CSc1nc2ccccc2n1CCOC	0.1	-0.8	-1.2	1.3	-1.7	-0.1	.	.
O=C(N/N=C/c1ccccc1)c1[nH]ncc1Br	15.2*	4.2*	1.5	7.2	-0.3	1.9	13.6*	0.3
O=C(O)CCS(=O)(=O)c1ccccc1Cl	16.6*	-0.5	0.0	-0.5	-1.6	-0.3	1.2	0.0
COc1ccc(/C=C/C(=O)c2ccccc2)c(OC)c1	14.0*	3.8	5.1	2.5	0.8	1.8	13.6*	0.9
Cc1cc(Br)cn2c(Cc3cccc(Cl)c3)c(C3CCCCC3)nc12	0.0	.	-0.1	.	-0.6	0.1	.	.
Cc1ccsc1/C=C1\Oc2cc(O)ccc2C1=O	24.0*	2.1	3.1	1.8	0.2	4.5*	5.8	0.3
c1cncc(-c2nc(-c3ccc4c(c3)OCCO4)cs2)c1	15.1*	4.6*	5.8*	3.9	0.3	1.3	15.7*	0.8
CCCN(CC1CC1)C(=O)c1ccc(CNC(=O)c2cccc(Br)c2)cc1	-3.1	.	-2.5	.	-1.9	-1.1	.	.
COCc1ccc(-c2c(-c3cc(OC)cc(OC)c3)oc(=O)c3cc(OC)c(OC)cc23)cc1	4.3	1.7	0.6	-0.2	-0.6	-0.1	.	.
Clc1ccccc1-c1nnc(-c2ccccc2Cl)o1	14.8*	1.8	4.9	6.0	-0.6	3.5	17.2*	0.6
CNS(=O)(=O)c1ccc(NC(=O)c2ccccn2)cc1	13.9*	1.1	3.0	4.9	-0.5	1.4	8.5	0.3
O=C(COC(=O)C1C2CC3OC(=O)C1C3C2)Nc1ccc(Cl)cc1 (stereo not given)	2.2	0.4	2.0	-0.4	-0.8	-0.1	.	.
Cc1ccccc1/C=C\c1nc2ccccc2c(=O)[nH]1	15.5*	2.3	2.1	4.3	1.3*	3.3	20.0*	0.8
CC(C)(C)OC(=O)N1Cc2cc3ccccc3nc2C1	16.3*	1.2	2.9	1.9	0.4	3.6*	12.9*	0.5
Fc1ccc(CSc2ncnc3c2ncn3C2CCCCO2)cc1 (stereo not given)	3.1	3.9	0.1	4.7	-1.0	0.8	.	.
OC[C@@H]1CN(Cc2cccs2)C[C@H](n2cnc3c(NCc4ccc(F)cc4)ncnc32)O1	-3.8	.	0.0	-1.1	-0.9	-1.1	.	.
Cc1cccc(NC(=O)c2ccc(N3CCOCC3)c([N+](=O)[O-])c2)n1	13.9*	2.4	0.2	6.6	-0.9	1.5	5.2	0.2
CCCNC(=O)c1noc2c1CCc1cc(OC)ccc1-2	16.2*	2.5	2.5	3.1	-0.6	3.8*	13.3*	0.5
CCOC(=O)c1ccc(N/C=C\C(=O)c2cccc(OC)c2)cc1	0.3	-2.0	3.6	4.5	-0.9	0.7	.	.
COCCNC(=S)N(C)[C@H]1C[C@H]2c3[nH]c4c(-c5cccc(C)c5)cccc4c3CCN2C[C@H]1[C@H](C)O	1.3	.	-2.6	.	-1.5	-1.1	.	.
COc1ccc(NC(=O)c2cc3ccccc3cc2O)cc1	15.4*	1.6	3.1	6.9	-0.4	1.5	15.8*	0.4
SMILES	hgDAF-12 ag	DAX1 inh-1	hcDAF12 agonist	FXN GAA850 act	ssDAF12 agonist	DAX1 inh-2	hgDAF12 ag	LXRb DAF12 ctr
Cc1ccc(C2CC(c3ccccc3C)n3nc(N)nc3N2)cc1 (stereo not given)	7.3	0.7	-1.3	3.5	-1.6	-0.2	.	.
COc1ccc(NC(=O)c2cc3ccc(O)cc3o/c2=N\O)cc1	17.7*	-0.2	5.7*	5.2	0.6	2.5	15.0*	0.7
CCn1c(SCC(=O)N/N=C/c2cccc(Oc3ccccc3)c2)nnc1-c1ccccc1	-1.9	.	-1.6	.	-1.5	-0.8	.	.
COc1cc(/C=N/OCC(=O)Nc2cc(C)cc(C)c2)ccc1OCc1ccc(Cl)cc1	15.6*	-0.5	4.5	6.9	-0.6	1.3	10.3	0.5
CCCn1c(SC(C)C(=O)NCC2CCCO2)nc2sc3c(c2c1=O)CCC3 (stereo not given)	2.3	-1.2	-1.9	-0.1	-1.3	-2.5	.	.
Cc1ccc(-c2cn3cccnc3n2)cc1	15.1*	1.1	2.3	4.4	-0.6	2.0	11.2*	0.4
CCN(CC)c1ccc(/C=N/NC(=O)c2cnccn2)cc1	18.0*	0.1	1.1	1.0	-0.1	-0.5	18.0*	0.4
COc1ccccc1Cc1c(-c2ccc(Cl)cc2)nc2ccc(C)cn12	13.6*	.	6.1*	.	1.2*	3.1	14.6*	0.7
C[C@H]1COc2cccc(N3CCSCC3)c2S(=O)(=O)N1C	-1.8	.	1.6	.	-2.1	-0.9	.	.
COc1ccccc1-c1cc(C(=O)N2CCOCC2)no1	16.6*	2.5	2.6	3.5	-0.4	1.9	11.9*	0.5
COc1cc(/C=C/c2nc3ccccc3c(=O)[nH]2)cc(OC)c1OC	4.7	-3.2	-0.6	0.5	-1.0	0.2	.	.
O=C(NCc1ccc(C(F)(F)F)cc1)O[C@H]1CC[C@@]23CCCN2C(=O)CCC[C@H]3C1	-3.7	.	-0.8	.	-1.9	.	.	.
Cc1ccc(Nc2nc(-c3ccccc3)c(CC(=O)O)s2)cc1	13.9*	0.3	2.1	5.2	0.0	1.7	12.9*	0.5
CN(CCCOC(=O)c1cccs1)C1CN(Cc2cn(Cc3ccccc3Cl)nn2)S(=O)(=O)C1 (stereo not given)	1.1	.	-2.4	.	-0.8	-1.2	.	.
O=C(O)c1cc(-c2ccc(N3CCOCC3)cc2)nn1-c1ccc(F)cc1F	16.9*	0.4	-0.6	-1.6	-1.6	-0.4	0.5	-0.1
O=C(CN1CCCCCC1)Nc1ccccc1	-0.2	-0.8	-1.6	0.9	-0.9	-0.3	.	.
O=C(N/N=C/c1ccc(N2CCOCC2)cc1)c1ccc(O)cc1	0.2	1.3	-1.1	-0.2	-1.5	0.7	.	.
COc1ccc(NC(=O)N(C)C[C@@H]2Oc3c(NC(=O)Nc4c(C)noc4C)cccc3C(=O)N([C@@H](C)CO)C[C@@H]2C)cc1	1.7	0.3	-0.5	0.7	-0.5	-0.4	.	.
O=C(O)c1ccc(C#Cc2cccc(F)c2)cn1	0.5	.	-2.0	.	-0.8	-0.8	.	.
CN(C)C=NC(=O)c1cc(C(=O)c2ccc(C(C)(C)C)cc2)c[nH]1	14.0*	0.7	5.3	7.1	-0.8	4.4*	15.6*	0.8

Compound activity (PubChem)
